Most compounds without a hit are left out; they make up all but 4% or so of the library.
Wnt act: Wnt/beta-catenin pathway activators, primary screen, cell-based, plate reader, single point; Wnt/beta-catenin reporter cell assay, activator; activation, % at 9.35 µM; 300,000 tested, 1.2% active; AID 743398, 2014; in the data active = activation above about 30%, passing the limit was not always enough; inconclusive = no clear call, values can overlap the other calls;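 also: 0% = neutral control wells and 100% = positive control wells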
esBAF inh: Bmi1 luciferase reporter increase in mESCs, primary screen, esBAF inhibitor project, mouse ES cells, Bmi1 luciferase knock-in, single point. 24 h; 100% = twice the neutral-well signal. AID 602393, 2012. reporter increase, % at 12.5 µM. 350,000 tested, 2% active; in the data active = activation above about 40%; inconclusive = no clear call, values can overlap the other calls;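 also: 0% = median of the plate's neutral control wells and 100% = double that signal; a rise in the Bmi1 reporter signal indicates esBAF inhibition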
LMP1 NFkB inh: EBV LMP1-driven NF-kappaB luciferase reporter inhibitors, primary screen, cell-based, luminescence, single point. 350,000 tested, 0.69% active. LMP1-induced NF-kappaB luciferase reporter cells. inhibition, % at 12.5 µM. AID 504558, 2011; in the data active = inhibition above about 41%; inconclusive = no clear call, values can overlap the other calls;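 also: 0% = neutral control wells and 100% = reference inhibitor control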
MITF TRPM1 HTS: activators of MITF-driven TRPM1 promoter reporter, primary screen, cell-based, SK-MEL-5, luciferase, single point. SK-MEL-5 TRPM1-promoter luciferase, 24 h; % of positive control, neutral wells = 0. activation, % at 12.5 µM. 300,000 tested, 0.75% active. AID 588334, 2011;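 active = mean activation of at least 80% with every replicate also reaching 80%; inconclusive = mean reaches 80% but some replicate falls short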;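 also: 0% = neutral control wells and 100% = parthenolide positive control wells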
C2C12 statin: suppressors of statin myotoxicity in C2C12 myotubes, primary screen, cell-based, single point, plate reader | 330,000 tested, 0.78% active | rescue of ATP level, % at 7.49 µM | AID 602340, 2012 | C2C12 myotubes + simvastatin, ATP luminescence, 48 h; scaled: DMSO 0, geranylgeraniol control 100;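 active = mean ATP rescue above about 67%, or every replicate alone reaching that limit, limit read from the data, passing the limit was not always enough; inconclusive = no clear call, values can overlap the other calls; inactive = mean under the limit and some replicate under it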;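 also: myotubes were challenged with 10 µM simvastatin during compound exposure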
MITF TRPM1 inh: inhibitors of MITF-dependent TRPM1 promoter reporter, primary screen, cell-based, SK-MEL-5, single point, luciferase. 330,000 tested, 0.83% active. inhibition, % at 12.5 µM. AID 488899, 2010. SK-MEL-5 TRPM1 promoter luciferase, 24 h;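 active = mean inhibition across replicates of 60% or more, whatever share of single replicates reaches that level; inconclusive = some that reach 60%, reason not given; inactive = mean inhibition across replicates below 60%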
An asterisk follows results filed as active; ? = inconclusive; nt = no result given.

SMILES	Wnt act	esBAF inh	LMP1 NFkB inh	MITF TRPM1 HTS	C2C12 statin	MITF TRPM1 inh
O=C(CSc1ccc([N+](=O)[O-])cc1)Nc1cccc(S(=O)(=O)N2CCOCC2)c1	25.4	6.6	2.9	3.5	-1.4	-1.7
N#Cc1c([N+](=O)[O-])cc([N+](=O)[O-])cc1S(=O)(=O)Cc1ccccc1	-24.4	-44.9	27.7	-91.8	-209.3	92.6*
COc1ccc(C(=O)N2CC(=O)Nc3ccccc32)cc1S(=O)(=O)N1CCOCC1	-0.7	-4.5	-8.7	15.2	-6.9	-10.0
COc1cccc(-c2nc(CS(=O)(=O)CC(=O)NCCC(C)C)c(C)o2)c1	38.0*	4.7	-16.8	-7.4	23.3	10.7
CCOC(=O)N/N=C/c1ccc(N(CC)CC)cc1O	16.2	nt	-14.3	28.8	nt	-29.3
COc1cc(/C=C2\COC/C(=C\c3ccc(O)c(OC)c3)C2=O)ccc1O	-3.9	nt	23.6	nt	nt	78.7*
CC(C)OP(=O)(Nc1cccc2ccccc12)OC(C)C	66.9*	nt	5.7	-4.1	nt	2.5
O=C1CCN(Cc2ccccc2)S(=O)(=O)c2ccc(C(F)(F)F)cc21	-1.6	0.8	-5.0	3.0	-6.2	-5.1
O=C(c1cnn(-c2ccccc2)c1)c1cc(F)ccc1O	13.8	89.3*	-11.2	66.0	1.3	-66.3
O=S1(=O)Nc2c(ccc3cccnc23)-c2ccccc21	nt	-21.4	7.5	-76.2	109.1*	76.6*
COC(=O)c1c(NC(=O)c2ccc(C)o2)sc2c1CCCCC2	52.2*	62.5*	12.2	nt	0.5	-68.3
COc1ccc(C(=O)N2CCN(C(=O)c3cc(OC)c(OC)c(OC)c3)CC2)cc1	-0.5	0.3	-1.2	16.3	107.8*	-17.6
CCCC(=O)Nc1ccc(C(=O)COC(=O)C2=COCCO2)cc1	10.6	nt	-0.4	15.5	nt	-14.4
CC(=O)c1cccc([N+](=O)[O-])c1	-2.6	-5.8	1.0	8.7	-8.4	-7.8
CCCC(=O)NC(c1ccc(N(C)C)cc1)c1c(O)ccc2ccccc12 (stereo unspecified)	2.4	nt	-6.3	-2.9	nt	3.6
Cc1occc1C(=O)NC1CCCCCCC1	nt	nt	-14.2	5.8	nt	-5.4
COc1ccc(OC)c(NC(=O)CSc2nnc(C3CCCCC3)n2-c2ccccc2)c1	57.1*	0.4	-8.9	-18.6	3.7	17.6
C=CCN1C(c2ccccc2)=CS/C1=C(\C#N)c1nnc2n1CCCCC2	nt	-3.4	-14.0	-5.0	13.2	6.5
Cc1ccc(C(=O)NCCNc2ccc([N+](=O)[O-])cc2C(F)(F)F)cc1	-5.5	nt	-1.1	-0.5	nt	-0.6
O=C(Cc1ccc([N+](=O)[O-])cc1)N1CCCc2ccccc21	-5.7	nt	-1.8	-11.8	nt	13.8
COc1ccc2oc(=O)c(C(=O)Nc3ccccc3C)cc2c1	-0.6	3.9	0.5	nt	3.6	-67.4
Cc1cccc(C(C(C(=O)c2ccccc2)N2CCOCC2)N2CCOCC2)c1 (stereo unspecified)	-5.3	3.9	-5.8	17.3	0.6	-19.9
O=C(Nc1ccccc1)Nc1ccc(Oc2cccnc2)nc1	28.6	nt	-18.5	nt	nt	-30.4
CN1CCc2c(sc(/N=C/c3c[nH]c4ccccc34)c2C(N)=O)C1	0.2	nt	nt	nt	nt	nt
O=C(NCc1ccco1)c1ccc2ccccc2c1	nt	72.0*	-18.0	90.4*	4.6	-90.0
SMILES	Wnt act	esBAF inh	LMP1 NFkB inh	MITF TRPM1 HTS	C2C12 statin	MITF TRPM1 inh
O=C(Nc1ccc(F)c(Cl)c1)c1ccc2c(c1)OCO2	0.1	55.5*	-16.1	nt	7.2	-57.7
O=C1c2ccccc2C(=O)N1N=Cc1ccc2c(c1)OCO2	52.2*	nt	-13.1	nt	nt	nt
COc1cccc(S(=O)(=O)N(C)C[C@H]2OCc3cn(nn3)CCCC(=O)N([C@H](C)CO)C[C@H]2C)c1	nt	0.4	nt	nt	-4.4	nt
Cc1nnc(-c2cnn(-c3ccccc3)c2N)n1Cc1cccc(C(F)(F)F)c1	nt	8.5	1.6	nt	-12.4	-0.8
O=C(C[C@H]1CC[C@@H]2[C@H](COC[C@@H](O)CN2S(=O)(=O)c2cccc(Cl)c2)O1)N1CCOCC1	nt	-6.7	nt	nt	4.2	nt
CC(C)NC(=O)CN1C(=O)NC(CCc2ccccc2)C1=O (stereo unspecified)	-0.3	3.8	-6.6	4.1	114.2*	-5.3
COc1ccc(NC(=O)c2ccc3c(c2)OCO3)cc1Cl	nt	nt	-17.5	87.6*	nt	-80.9
COc1ccc(CCNC(=O)c2nnn(-c3ccc4c(c3)OCCO4)c2N)cc1OC	nt	17.9	50.2*	nt	-1.3	40.5
O=C(NCc1ccco1)Nc1ccc(Br)cc1Cl	nt	?	-20.0	90.8*	-22.0	-84.9
Cc1noc(C)c1S(=O)(=O)Nc1ccc2c(c1)C(=O)N([C@H](C)CO)C[C@H](C)[C@@H](CN(C)S(=O)(=O)c1ccc(Cl)cc1)OCCCC[C@H](C)O2	nt	-3.8	nt	nt	23.3	nt
CCOc1cc(C(=O)N(C)Cc2cc3ccccc3[nH]c2=O)cc(OCC)c1OCC	-2.6	-1.9	-12.3	nt	97.8*	3.3
CC(O)(c1ccccc1)c1nc(-c2cccc(C(F)(F)F)c2)cs1 (stereo unspecified)	3.9	-11.1	nt	nt	-8.7	nt
Cc1cc(=O)[nH]c(N/N=C/c2sccc2C)n1	2.0	10.4	2.1	0.4	-4.1	-1.5
Cc1cccc(NC(=O)c2sc3nc(N)c(C#N)cc3c2N)c1	nt	nt	-17.9	106.3*	nt	-97.9
Cc1cccc(OCc2nnc(SCC(=O)NC3CCCCC3)n2C)c1	1.2	-3.5	-5.0	-12.5	26.4	7.6
COc1cccc(C(=O)NCCn2ccc3ccccc32)c1	23.8	71.0*	-44.0	nt	5.5	nt
COc1ccc(N2CCN(Cc3nc4c(c(=O)n(C)c(=O)n4C)n3Cc3cccc(C)c3)CC2)cc1	-5.0	14.1	1.6	8.5	-7.4	-10.5
Cc1cc(Cl)c2oc(C(=O)N(C)Cc3nccn3C)c(C)c2c1	0.0	29.6	3.6	12.1	-4.0	-6.7
Cc1ccc(NC(=O)C2(c3ccccc3)CC2(Cl)Cl)cc1C (stereo unspecified)	nt	38.2	-20.0	35.1	143.1*	-28.0
CC(C)(C)NC(=S)N1CCC(C(=O)c2ccc(Cl)cc2)CC1	-0.8	-5.5	42.5*	nt	0.6	-3.9
CC(C)C#Cc1cnc2c(c1)C(=O)N([C@H](C)CO)C[C@@H](C)[C@@H](CN(C)C(=O)c1cccc(F)c1)O2	nt	-1.8	nt	nt	-7.9	nt
CCCOC(=O)c1ccc(-c2ccc(C=O)o2)cc1	29.1	75.5*	-30.6	27.3	0.0	-25.4
COC(=O)c1ccccc1NC(=O)Nc1ccc(Br)cn1	3.0	nt	-2.8	3.8	nt	-0.6
O=C(CCn1c(=O)oc2ccccc21)Nc1ccccc1	-0.4	12.4	-3.2	nt	2.4	10.9
COc1cccc(-c2nc(CC(=O)O)cs2)c1OC	-1.5	nt	-8.5	nt	nt	2.0
